FMDV antiviral = antivirals against foot and mouth disease virus; FMDV antiviral cell-based qHTS; Potency, µM (titrated, usually from 57.9 µM), for inactives: top-dose activity change, negative = inhibition, most hits filed as inhibitors; hit rate 1.2% among 410,000; calls by dose curve; tested in HEK293T cells; further: read-out not given here; potency means the concentration at half of the fitted maximal effect; nearly all actives have a fitted effect of over 45% in size
Vaccinia Venus = inhibitors of vaccinia virus (Venus reporter); hit rate 0.46% among 330,000; Vaccinia virus Venus reporter expression, fluorescence; Potency, µM (top dose mostly 36.5 µM), inactives show at the highest dose activity change, negative = inhibition, actives largely listed as inhibitors; calls by dose curve; tested in A549 cells; further: potency means the concentration at half of the fitted maximal effect; nearly all actives have a fitted effect of over 30% in size
HCMV inh = inhibitors of human cytomegalovirus; HFF cells, HCMV-luciferase reporter, 72 h; stronger effect = lower value; activity change, negative = inhibition, % at 57.5 µM; AID 1259415; hit rate 4.5% among 410,000; in the data active means activity change below about -60%; inconclusive means no clear call, values can overlap the other calls; inactive means above about -39%
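Cell-based, HFFs, 1000 cells/well, 16 h 37C; cpds in DMSO + HCMV-luc, MOI 1 PFU/cell; 72 h 37C; OneGlo luminescence after 5 min RT; norm. to buffer vs Salinomycin 10uM.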
VACV mCherry inh = vaccinia inhibition (mCherry reporter); Vaccinia virus mCherry reporter infection, fluorescence; Potency, µM (titrated, usually from 36.5 µM), for the others: at the top dose activity change, negative = inhibition, most hits filed as inhibitors; hit rate 0.63% among 310,000; calls by dose curve; tested in A549 cells; further: potency means the concentration at half of the fitted maximal effect; nearly all actives have a fitted effect of over 35% in size
HCV inhibitor = HCV inhibition; Huh7.5.1 HCVcc-Cre infection, luciferase reporter, 44 h; Potency, µM (doses to about 41.8 µM), for the others: top-dose activity change, negative = inhibition, usual class: inhibitors; hit rate 3.4% among 340,000; AID 651820; active means well fitted inhibition curve with a large enough effect; inconclusive means small, poorly fitted or top-dose-only effect, or another doubt; inactive means no such curve, though single readings can be large or run the other way; further: potency means the concentration at half of the fitted maximal effect
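Luciferase read-out (15 sec integration) after a 15 min room-temperature substrate step quantifies HCVcc-Cre infection. Cells, 1,000 per well, had compound added 4 h post-plating, then virus at ~0.5 moi, and were cultured 44 h.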
* marks the source's active call; other numbers are inactive results; i = inactive; ? = inconclusive; . = no result shown; [ ] = another dose, or the depositor's remark. Shown are actives, neighbours in structure and some others; about 7.3% of the full set was active somewhere. On the % scale 0 is the no-effect control and ±100 the full control effect.

SMILES	FMDV antiviral	Vaccinia Venus	HCMV inh	VACV mCherry inh	HCV inhibitor
CC(=O)Nc1cccc(NC(=O)c2ccc(COc3ccccc3)cc2)c1	40%	-13%	57	3%	?
COc1ccc(Cn2c(SCC(=O)N3CCN(c4ccc(F)cc4)CC3)nc3ccccc32)cc1	0%	-16%	-67*	-10%	.
CC(=O)N1CCN(C(=O)CN2C(=O)NC(C)(c3ccc4ccccc4c3)C2=O)CC1 (stereo unspecified)	-17%	-5%	-22	-14%	-9%
C[n+]1c2n(c3ccccc31)N=C(c1ccccc1)CS2	?	-19%	-92*	-6%	-17%
C[C@@H](CSc1ccccc1)CN1CC[C@H](NC(=O)OCc2ccccc2)CCC1=O	-26%	?	-78*	0%	11µM*
COC(=O)C1=C(c2cccc(OCc3ccccc3)c2)C[C@@H]2CC[C@H]1N2C(=O)NCCOc1ccccc1Cl	-18%	?	-18	?	?
CCS(=O)(=O)N1CCc2cc(C(=O)NC(C)c3ccccc3)ccc21 (stereo unspecified)	-22%	2%	-16	-21%	.
CCCn1c(=O)n(-c2ccccc2)c(=O)c2sc3ccccc3c21	0%	-9%	-5	-10%	.
CCCOc1ccc(CNC(=O)C(CC)n2nc(C)c3sc4ccccc4c3c2=O)cc1 (stereo unspecified)	-20%	-11%	9	-14%	.
COc1ccc(Cl)cc1NC(=O)Cn1c2ncccc2c(=O)n1-c1ccc(C)c(C)c1	-11%	-17%[7.34 µM]	12	-13%[7.34 µM]	.
Cc1ccc(CNC(=O)CCN2C(=O)COc3ccc(C)cc32)cc1	-11%	-2%	?	3%	.
NS(=O)(=O)c1ccc(CCNC(=S)Nc2ccccc2)cc1	-10%	-2%	-7	-11%	?
COC(=O)C1=C(c2ccc(F)cc2OCc2ccccc2)C[C@@H]2CC[C@H]1N2C(=O)NCc1ccc(F)cc1	-31%	-26%	-20	-32%	?
C=CCCN([C@H](CO)Cc1ccccc1)S(=O)(=O)c1ccccc1Br	15%	-11%	14	-8%	14%
O=[N+]([O-])c1ccc(CN2[C@H](COCc3ccccc3)C=CS2(=O)=O)cc1	.	.	-29	.	.
CCOC(=O)c1cnc(SC)nc1Oc1cccc(NS(=O)(=O)c2ccccc2)c1	15%	.	5	.	10µM*
CC[C@]1(O)CC(O[C@@H]2CC(N(C)C)C(O)C(C)O2)c2c(cc3c(c2O)C(=O)c2c(O)ccc(O)c2C3=O)C1C(=O)OC (stereo partly specified)	-8%	-2%	.	1%	.
Clc1ccc(C(c2ccc(Cl)cc2)n2cc[n+](CC(OCc3ccc(Cl)cc3Cl)c3ccc(Cl)cc3Cl)c2)cc1 (stereo unspecified)	?	11µM*	-99*	?	?
Cc1ccccc1Nc1nnc(-c2ccc(C)c(S(=O)(=O)N3CCOCC3)c2)c2ccccc12	?	-13%	-9	-2%	.
CCOCCCNC(=O)Cn1ncc2c([nH]c3ccccc32)c1=O	-14%	3%	10	-1%	.
Cc1cc(Br)c2[nH]cc(CCNC(=O)c3ccco3)c2c1	-21%	.	-35	.	13µM*
COc1ccc(/C=C/C(=O)NC(=S)Nc2cc3oc4ccccc4c3cc2OC)cc1	-3%	-7%	-32	-4%	8%
Cc1cc(O)c2c(c1)OC(C)(C)C1=C2CC(C)CC1 (stereo unspecified)	-13%	.	?	.	13µM*
O=C(c1cccc(F)c1)N1CC(=O)N2[C@@H](CO)[C@@H](c3ccc(Br)cc3)[C@@H]2C1	.	.	0	.	.
Cc1cc(C(=O)CCl)c(C)n1CCc1ccc(Cl)cc1	22µM*	-16%	-98*	-12%	10µM*
SMILES	FMDV antiviral	Vaccinia Venus	HCMV inh	VACV mCherry inh	HCV inhibitor
Cc1ccccc1N1CC(C(=O)N2CCc3ccccc32)CC1=O (stereo unspecified)	-3%	4%	-4	-20%	-5%
Cc1ccc(N=c2c([N+](=O)[O-])nn(-c3ccc4c(c3)OCCO4)n2O)cc1F	?	-17%	-85*	-15%	?
Cc1cc(C(=O)CCl)c(C)n1CCc1ccc(F)cc1	28µM*	-2%	-83*	-8%	?
Cc1cc(C(=O)COC(=O)c2cccc(S(=O)(=O)N(C)C)c2)c(C)n1CC1CCCO1 (stereo unspecified)	25%	-15%	-2	i	-17%
Cc1cc(CNC(=O)Cc2ccccc2)c2ccccc2n1	30%	-6%	-4	i	?
CCCNCC(O)Cn1c2ccccc2n2c(=O)cc(C)c(C#N)c12 (stereo unspecified)	0%	-6%	-61*	1%	?
CCC(C)NCCOCCOc1ccc(Cl)c2ccccc12 (stereo unspecified)	0%	28µM*	-11	?	?
Cc1cccc(OCCn2c(CCNC(=O)C3CCCCC3)nc3ccccc32)c1	.	-14%	.	12%	.
CCOC(=O)C1=CCN(S(=O)(=O)c2ccc(Cl)cc2)C1c1cccc(F)c1 (stereo unspecified)	.	.	-27	.	.
CC(C)NC(=O)Cn1c(SCC(=O)NC2CCCC2)nc2ccccc21	-6%	0%	-12	6%	6%
Cc1ccccc1OCc1nnc(SCc2cc(=O)c3cc(F)ccc3[nH]2)n1C	?	-8%	-62*	-12%	.
COC(=O)C1=C(c2ccccc2OCc2ccccc2)C[C@@H]2CC[C@H]1N2C(=O)NCCOc1ccccc1Cl	-25%	?	-73*	-15%	?
Cc1[nH]n2c(=O)cc(-c3ccccc3Cl)nc2c1-c1ccccc1	-23%	-29%	-94*	?	.
O=C(N/N=C/c1sc(N2CCOCC2)nc1-c1ccccc1)c1ccccc1F	?	-15%	.	-27%	?
COc1ccccc1C(=O)OCC(=O)Nc1ccc(N2CCCCC2)cc1	.	-11%	.	-3%	.
C=CCNc1nc(NCCN2CCOCC2)nc(OC)n1	-23%	-16%	28	.	-6%
CC(=O)c1cccc(-c2cnc3ccc(-c4cccc(CO)c4)nn23)c1	.	.	-95*	.	.
O=C1NC(=O)N(c2ccc3c(c2)OCO3)C(=O)/C1=C/c1cccs1	28µM*	20%	99	i	26%
O=[N+]([O-])c1ccc(N=Nc2c(O)[nH]c3ccc(F)cc23)cc1	-1%	-7%	-29	-11%	-21%
Cc1cccc(NC(=O)c2sc(-n3nc(C)c(CCC(C)C)c3C)nc2C)c1	-14%	-19%	-20	-5%	.
CC[N+]12CCC(CC1)C(=C(c1ccccc1)c1ccccc1)C2	-24%	-7%	-61*	-11%	3%
C=CCc1cccc(/C=N/NC(=O)CCCNc2ccc(C)cc2)c1O	-3%	?	12	13µM*	-11%
